Rows were chosen to be rich in hits. Some 15% of all compounds tested hit in one or more screens of this group.
Pf growth 96h: P. falciparum growth inhibition at 96 hour, primary screen for plastid delayed-death inhibitors | P. falciparum luciferase reporter growth, 96 h | Potency, µM (series often up to 28.7 µM), actives largely listed as inhibitors | actives 6.9% (n = 320,000) | AID 504834
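Cell-based qHTS: luciferase-tagged P. falciparum in erythrocytes (2% hematocrit, 0.05% parasitemia final) incubated with compounds for 96 hours, 37 C, 5% CO2; luciferase detection reagent then added and luminescence measured.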
HCMV inh: human cytomegalovirus inhibition. HFF cells, HCMV-luciferase reporter, 72 h; hits give low values. activity change, negative = inhibition, % at 57.5 µM. actives 4.5% (n = 410,000). AID 1259415; in the data active = activity change below about -60%; inconclusive = no clear call, values can overlap the other calls; inactive = above about -39%
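Two compound doses tested in HFFs infected with HCMV-luciferase, MOI 1 PFU/cell, 72 h at 37C. Lysate luminescence read with OneGlo; data normalized against buffer-only and 10uM Salinomycin inhibitor controls.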
HCV inhibitor: HCV inhibition; Huh7.5.1 HCVcc-Cre infection, luciferase reporter, 44 h; Potency, µM (titrated, usually from 41.8 µM), hits mostly inhibitors; actives 3.4% (n = 340,000); AID 651820
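A cell-based infection assay in which seeded cells (1,000 per well) receive test compound after 4 h, are inoculated with HCVcc-Cre at approximately 0.5 moi, and are incubated 44 h before luminescence detection.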
Sm TGR inh: blocks Schistosoma mansoni thioredoxin glutathione reductase; AID 485364; Q962Y6; actives 3% (n = 360,000); Potency, µM (highest dose often 114 µM), most hits filed as inhibitors; purified TGR, DTNB reduction, TNB absorbance 405 nm; note: nearly all actives have a fitted effect of over 60% in size
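TGR 20 nM + NADPH 100 uM (dispensed conc.), cpd preinc 15 min RT; start with NADPH (500 uM addition) then DTNB (15 mM addition). Kinetic TNB absorbance, 405 nm filter. Four-parameter Hill fit across titration.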
SARS PLpro yeast: inhibitors of SARS-CoV papain-like protease in yeast; actives 0.19% (n = 330,000); AID 485353; S. cerevisiae expressing SARS-CoV PLpro, growth rescue; Potency, µM (titrated, usually from 32.9 µM), most hits filed as activators; calls by dose curve; note: nearly all actives have a fitted effect of over 55% in size
Pf growth 48h: inhibits P. falciparum growth in the first generation, 48 h | P. falciparum luciferase growth in erythrocytes, 48 h | Potency, µM (doses to about 28.7 µM), hits mostly inhibitors | actives 5.9% (n = 310,000) | AID 504832
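Cell-based growth assay: transgenic P. falciparum expressing firefly luciferase, cultured in red cells within RPMI 1640 containing 0.5% w/v Albumax, 24 mM bicarbonate and gentamycin. A drop in luciferase activity indicates inhibition.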
Hits are given with their value; . = inactive; ? = inconclusive; / = not tested or not shown; [ ] = another dose, or the depositor's remark. Unless noted, calls come from the whole dose curve; as a rule, active = well fitted curve in the direction sought with a large enough effect; inconclusive = small, poorly fitted or top-dose-only effect, or another doubt; inactive = no such curve, though single readings can be large; an effect the other way counts as inactive or inconclusive.

SMILES	Pf growth 96h	HCMV inh	HCV inhibitor	Sm TGR inh	SARS PLpro yeast	Pf growth 48h
O=C(C[n+]1cc(Br)cc(Br)c1)c1ccc(Cl)cc1	?	.	32µM	?	.	.
O=c1c2ccccc2nnn1-c1ccccc1[N+](=O)[O-]	/	.	/	/	/	/
c1cn2c(NC3CCCC3)c(-c3ccc(N4CCOCC4)cc3)nc2cn1	.	.	.	.	.	/
COc1cccc(OCC(=O)NNC(=O)C(=O)Nc2cccc(C)c2)c1	.	.	.	.	.	.
COCCNC(=S)N(CCc1c(C)[nH]c2ccc(F)cc12)Cc1cccs1	.	?	?	.	.	?
Cc1ccc(C(=O)NCC(=O)OCc2cc(=O)n3c(C)csc3n2)cc1	/	.	/	.	/	/
CCC(c1nnnn1Cc1ccco1)N1CCN(c2cc(Cl)ccc2C)CC1 (configuration not stated)	1.47µM	.	?	.	.	?
COc1cc2c(cc1NC(=O)c1cccc(S(=O)(=O)N(C)C)c1)oc1ccccc12	.	.	1.41µM	.	.	.
O=C1c2sc3nc4c(c(=O)n3c2C(=O)N1c1ccccc1)CCC4	?	?	.	17.8µM	.	?
CN(C(=O)Cn1c(=O)oc2ccccc21)C1CCCCC1	.	.	.	.	.	.
Cc1ccc(OCCOC(=O)c2cccc(S(=O)(=O)N3CC(C)OC(C)C3)c2)cc1 (configuration not stated)	?	.	11.2µM	.	.	13.1µM
Nc1cc(-c2ccc(Br)cc2)nn1S(=O)(=O)c1cccc2nsnc12	?	.	11µM	.	.	/
COc1ccc(C)cc1-n1nnnc1SCC(=O)N1CCC(C(=O)Nc2nccs2)CC1	1.65µM	.	.	.	.	.
COCCN(CCOC)C(=O)c1ccc(NS(=O)(=O)c2ccc3[nH]c(=O)[nH]c3c2)cc1	.	.	.	.	.	.
O=C(c1cc2cc(F)ccc2[nH]1)N1CCN(C(=O)c2ccco2)CC1	?	.	.	39.8µM	.	?
Clc1cccc(Cl)c1-c1noc(CN2CCOCC2)n1	?	.	.	.	.	10µM
COc1ccc(-c2sc3cc(OC)c(OC)cc3c2-c2ccc(O)cc2)cc1	/	.	28µM	/	.	/
CCOC(=O)c1c(C)nc2sc3c(=O)n(-c4ccc(OC)cc4)cnc3c2c1-c1ccc(OC)cc1	12µM	.	.	.	.	?
O=C(/C(=C(\[O-])c1ccccc1)[n+]1ccc2ccccc2c1)c1ccc(Cl)cc1	?	.	.	.	.	?
CC(C)CCNC(=O)C(c1ccc(O)cc1)N(C(=O)C1COc2ccccc2O1)c1cccc(O)c1 (configuration not stated)	?	-63	.	?	.	12µM
Cc1ccc(CNC(=O)CCC2CCCN(Cc3cccc4c3OCO4)C2)o1 (configuration not stated)	.	.	.	?	.	.
CN(C)S(=O)(=O)c1cccc(NC(=O)c2cccc(NS(=O)(=O)c3ccccc3)c2)c1	.	-88.9	12.6µM	.	.	?
Cc1ccc(S(=O)(=O)N2CCSC2C(=O)O)cc1 (configuration not stated)	.	.	?	.	.	.
COc1cc(/C=N/Nc2ccc(F)cc2F)cc(OC)c1O	?	.	.	25µM	/	.
c1ccc2c(c1)CCc1ccccc1C2=C1CCNCC1	/	.	.	/	/	/
Cc1ccc(NC(=O)/C(=C\c2cccs2)NC(=O)c2ccccc2)cc1	7.38µM	?	.	.	.	?
CN(C)c1ncc(/C=C2/C(=O)NC(=S)N(C3CCCCC3)C2=O)cn1	.	/	/	/	.	.
CSc1nc(C(=O)N2CCc3c([nH]c4ccccc34)C2c2ccccn2)cs1 (configuration not stated)	.	?	.	.	.	.
CC1CN(C(=O)C2(C)CC2(Cl)Cl)CC(C)O1 (configuration not stated)	?	.	.	.	.	.
CCOc1ccc(C(=O)NCc2ccc3c(c2)OCO3)cc1OCC	.	.	.	.	.	.

Assay outcomes (PubChem BioAssay)
